Values without a mark were called inactive. Activity calls are given as the source filed them.
system: not listed separately; experiment: viability profiling in MM1S myeloma cells – cell-based, resazurin fluorescence, basal, 24 h, PK04 Diversity Set, profiling panel (AID 1174); conditions: higher = more signal, called active from +8 up or from −8 down;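 also: MM1S multiple myeloma cell line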
Also: test concentration not given here.

Q: Which z-score does the source give for `COc1ccc(NN2C(C(O)c3ccc(OC)c(OCc4ccccc4)c3)C=CC3C(=O)N(C4CCCCC4)C(=O)C32)cc1` (stereo not drawn) here?
A: Its z-score is 0.0269.

Q: For `COCC(=C=CC[C@H](O)c1ccc(OCCO)cc1)C[C@H](O)c1cc(Cl)cc(Cl)c1O`, which z-score is on record?
A: Its z-score is 0.668.

Q: With `O=C/C=C/c1ccc2c(c1)OCO2` as the compound, how does the z-score read?
A: Its z-score is -0.155.

Q: Which z-score does the source give for `Cc1ccc(S[C@]2(C(=O)NCC(C)C)CC(=O)N(Cc3ccccc3Cl)[C@@H]2c2ccc(CO)cc2)cc1` here?
A: The z-score was 0.196.

Q: Which z-score does the source give for `CN(C)C(=O)[C@]1(CCC(=O)OC(C)(C)C)N=C(c2ccc(OCCCO)cc2)O[C@@H]1c1ccccc1N=[N+]=[N-]` here?
A: The z-score was -0.556.

Q: For `[N-]=[N+]=NCc1ccccc1C[C@]1(C(=O)NCCN2CCOCC2)N=C(c2ccc(OCCCO)cc2)O[C@H]1c1ccccc1N=[N+]=[N-]`, which z-score is on record?
A: The z-score was -0.739.

Q: For `O=C1O[C@H](c2ccccc2)[C@H](c2ccccc2)N2[C@H]1[C@@H](C(=O)Nc1nc3ccccc3s1)[C@]1(C(=O)Nc3ccccc31)[C@H]2c1ccc(O)cc1`, which z-score is on record?
A: The z-score was -2.72.

target: Dihydroorotate dehydrogenase (quinone), mitochondrial (Plasmodium falciparum (isolate 3D7)) (UniProt Q08210); experiment: inhibition of P. falciparum DHODH – biochemical, C-terminal His tag, absorbance 600 nm, primary screen (AID 1175); conditions: PfDHODH enzyme, DCIP absorbance 600 nm; higher = more signal, called active from +8 up or from −8 down;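 also: recombinant parasite enzyme with a five histidine tag at its C terminus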
Sequence (Q08210 whole entry, looked up): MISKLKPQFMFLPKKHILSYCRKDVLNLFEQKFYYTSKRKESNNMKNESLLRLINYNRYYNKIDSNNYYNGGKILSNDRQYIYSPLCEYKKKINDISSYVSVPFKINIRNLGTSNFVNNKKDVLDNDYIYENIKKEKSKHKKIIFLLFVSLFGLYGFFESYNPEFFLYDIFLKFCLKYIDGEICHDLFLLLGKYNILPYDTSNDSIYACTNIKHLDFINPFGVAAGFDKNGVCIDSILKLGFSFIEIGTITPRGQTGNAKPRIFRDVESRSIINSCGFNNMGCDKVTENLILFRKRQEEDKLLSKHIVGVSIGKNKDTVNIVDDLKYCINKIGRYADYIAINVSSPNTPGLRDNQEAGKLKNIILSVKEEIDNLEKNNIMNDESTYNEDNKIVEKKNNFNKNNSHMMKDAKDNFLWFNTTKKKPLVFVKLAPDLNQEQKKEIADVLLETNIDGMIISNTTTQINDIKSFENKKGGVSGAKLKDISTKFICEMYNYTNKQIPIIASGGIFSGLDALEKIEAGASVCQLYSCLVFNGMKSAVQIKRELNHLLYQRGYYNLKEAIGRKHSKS

Q: For `CN1CCC(CCCO)=CC1c1ccc(CN2CCCC2)cc1` (stereo not drawn), which composite z-score is on record?
A: Its composite z-score is -0.27.

Q: With `C=C[C@H](C)[C@@H](O)c1ccc(O)c2ccccc12` as the compound, how does the composite z-score read?
A: Its composite z-score is -0.177.

Q: With `COCCOC(=O)N1C(=O)[C@@]2(c3cc(C#CC4=CCCCC4)ccc31)[C@H](C(=O)N1CCc3cc(OC)c(OC)cc3C1)[C@H]1C(=O)O[C@H](c3ccccc3)[C@H](c3ccccc3)N1[C@@H]2c1ccccc1OCCO` as the compound, how does the composite z-score read?
A: Its composite z-score is -0.0424.

Q: With `COC(=O)C1=CC(CCCO)=CC(C2CC2)N(Cc2sc3ccccc3c2Cl)C=C1C(=O)OC` (stereo not drawn) as the compound, how does the composite z-score read?
A: Its composite z-score is -4.56.

Q: For `NC(=O)NCC#Cc1ccc2c(c1)[C@]1(C(=O)N2)[C@H](C(=O)N2CCCCCCC2)[C@H]2C(=O)O[C@H](c3ccccc3)[C@H](c3ccccc3)N2[C@@H]1c1ccc(OCCO)cc1`, which composite z-score is on record?
A: Its composite z-score is 0.835.

Q: For `COc1ccccc1CN1C(=O)c2ccccc2[C@@H](C(=O)NCCN2CCOCC2)[C@@H]1c1ccc(CO)cc1`, which composite z-score is on record?
A: The composite z-score was 0.249.

Q: With `O=c1cccc(C=Cc2ccccc2)o1` as the compound, how does the composite z-score read?
A: The composite z-score was 0.0681.

Q: With `C=C[C@@H](COC(C)=O)N(Cc1ccc([N+](=O)[O-])cc1)S(=O)(=O)c1ccc(Br)cc1` as the compound, how does the composite z-score read?
A: The composite z-score was -1.01.

Q: For `CC(C)C(=C=CC[C@@H](O)c1ccccc1OCCO)C[C@@H](O)c1ccccn1`, which composite z-score is on record?
A: Its composite z-score is -9.29 (active).

Q: With `CCCCC=C[C@@H](NC(=O)c1ccc(C(=O)OC)cc1)c1ccccc1` as the compound, how does the composite z-score read?
A: The composite z-score was -0.543.

Q: Which composite z-score does the source give for `O=c1oc(-c2ccccc2)nc2cc(Br)ccc12` here?
A: Its composite z-score is 0.336.

Q: For `C=CC(COC(C)=O)NS(=O)(=O)c1ccc(Br)cc1` (stereo not drawn), which composite z-score is on record?
A: Its composite z-score is -0.287.

Q: With `CS(=O)(=O)CCOC(=O)C1=CC(CCCO)=CC(c2cccs2)N(Cc2cc3c(cc2Br)OCO3)C=C1C(=O)OCCS(C)(=O)=O` (stereo not drawn) as the compound, how does the composite z-score read?
A: Its composite z-score is 0.359.

Q: Which composite z-score does the source give for `CCC[C@@H]1C=C(C(=O)O)[C@H](c2ccc(C)cc2)N1S(=O)(=O)c1ccc(C)cc1` here?
A: The composite z-score was -0.0451.

Q: Which composite z-score does the source give for `CC(C)NC(=O)[C@@H]1c2ccccc2C(=O)N(Cc2ccccc2)[C@H]1c1ccc(CO)cc1` here?
A: Its composite z-score is 0.0505.

Q: For `Cc1ccc(S[C@]2(C(=O)NCc3ccccc3)CC(=O)N(Cc3ccccc3)[C@@H]2c2ccc(CO)cc2)cc1`, which composite z-score is on record?
A: Its composite z-score is -0.465.

Q: Which composite z-score does the source give for `COC(=O)c1ccc(C(O)C2C=CC3C(=O)N(C)C(=O)C3N2NC(=O)OC(C)(C)C)o1` (stereo not drawn) here?
A: The composite z-score was -0.0658.

Q: For `COc1ccc(C(=O)Nc2cccc(CN3C(=O)[C@]4(O[C@H](CC(=O)N5CCC[C@H]5CO)[C@@H]([Si](C)(C)c5ccc(OC)cc5)[C@@H]4C)c4ccccc43)c2)cc1`, which composite z-score is on record?
A: The composite z-score was -2.54.

Q: With `CC(C)Cc1ccc(CN2CC[C@@H](NS(=O)(=O)c3ccccc3)C2)cc1` as the compound, how does the composite z-score read?
A: Its composite z-score is -0.371.

Q: With `C=CCC(OC(C)=O)[C@@H]1[C@@H](N(Cc2cccc3ccccc23)C(=O)c2cccc3ccccc23)c2cc(OCCCO)ccc2N1C(=O)c1ccc2ccccc2n1` (stereo partly drawn) as the compound, how does the composite z-score read?
A: The composite z-score was -0.747.

Q: With `COCCOC(=O)N1C(=O)[C@@]2(c3cc(C#CCNC(N)=O)ccc31)[C@H](c1ccc(OCCO)cc1)N1[C@H](c3ccccc3)[C@H](c3ccccc3)OC(=O)[C@H]1[C@@H]2C(=O)N1CCc2cc(OC)c(OC)cc2C1` as the compound, how does the composite z-score read?
A: The composite z-score was -0.597.

Q: For `O=C1C=CC(=O)[C@@H]2CC(COc3ccccc3)=C3[C@@H](CCc4ccccc4)OB(O)C[C@@H]3[C@H]12`, which composite z-score is on record?
A: The composite z-score was -2.68.

Q: With `[N-]=[N+]=NCc1ccccc1[C@@H]1OC(c2ccc(OCCCO)cc2)=N[C@]1(Cc1ccccc1N=[N+]=[N-])C(=O)NCc1ccccc1` as the compound, how does the composite z-score read?
A: The composite z-score was 0.139.

Q: Which composite z-score does the source give for `NCCCCCCNC(=O)[C@H]1C[C@H]2C(=O)NCC(=O)N2[C@H]1c1cccc(OCCO)c1` here?
A: Its composite z-score is -0.42.

Q: With `CCCCCN1CC=CC23O[C@@H]4/C=C\CCC(C)OC(=O)C4[C@H]2C(=O)N(CCCCCO)[C@@H]3C1=O` (stereo partly drawn) as the compound, how does the composite z-score read?
A: The composite z-score was 0.121.

Q: Which composite z-score does the source give for `O=C(NCc1ccccc1)[C@]1(CCS(=O)(=O)c2ccccc2)N=C(c2ccc(OCCCO)cc2)O[C@@H]1c1ccccc1` here?
A: The composite z-score was -0.549.

Q: For `C=CC(=C)C1=CCO[C@@H]1[C@H]1CCCN1S(=O)(=O)c1ccccc1[N+](=O)[O-]`, which composite z-score is on record?
A: Its composite z-score is -0.426.

Q: For `COc1ccc(C(=O)Nc2cccc(CN3C(=O)[C@@]4(O[C@@H](CCn5cc(CCO)nn5)[C@H]([Si](C)(C)c5ccc(OC)cc5)[C@H]4C)c4ccccc43)c2)cc1`, which composite z-score is on record?
A: The composite z-score was 1.42.

Q: With `CCCC[C@H]1OB(O)C[C@H]2C1=C(C)C[C@H]1C(=O)N(Cc3ccccc3)C(=O)[C@H]12` as the compound, how does the composite z-score read?
A: Its composite z-score is -0.231.

Q: With `COc1ccc(NN2C(C(O)c3ccc(OC)c(OCc4ccccc4)c3)C=CC3C(=O)N(C4CCCCC4)C(=O)C32)cc1` (stereo not drawn) as the compound, how does the composite z-score read?
A: Its composite z-score is -0.0522.

Q: For `COCC(=C=CC[C@H](O)c1ccc(OCCO)cc1)C[C@H](O)c1cc(Cl)cc(Cl)c1O`, which composite z-score is on record?
A: Its composite z-score is -4.37.

Q: Which composite z-score does the source give for `O=C/C=C/c1ccc2c(c1)OCO2` here?
A: The composite z-score was -1.32.

Q: For `Cc1ccc(S[C@]2(C(=O)NCC(C)C)CC(=O)N(Cc3ccccc3Cl)[C@@H]2c2ccc(CO)cc2)cc1`, which composite z-score is on record?
A: The composite z-score was -0.223.

Q: With `CN(C)C(=O)[C@]1(CCC(=O)OC(C)(C)C)N=C(c2ccc(OCCCO)cc2)O[C@@H]1c1ccccc1N=[N+]=[N-]` as the compound, how does the composite z-score read?
A: Its composite z-score is 0.565.

Q: With `[N-]=[N+]=NCc1ccccc1C[C@]1(C(=O)NCCN2CCOCC2)N=C(c2ccc(OCCCO)cc2)O[C@H]1c1ccccc1N=[N+]=[N-]` as the compound, how does the composite z-score read?
A: The composite z-score was 0.345.

Q: Which composite z-score does the source give for `O=C1O[C@H](c2ccccc2)[C@H](c2ccccc2)N2[C@H]1[C@@H](C(=O)Nc1nc3ccccc3s1)[C@]1(C(=O)Nc3ccccc31)[C@H]2c1ccc(O)cc1` here?
A: Its composite z-score is 0.192.
